{"source": "PubChem BioAssay (NCATS)", "key": {"[1]": {"target": "Ubiquitin carboxyl-terminal hydrolase 1 (Homo sapiens) (UniProt O94782)", "sequence (O94782 whole entry, looked up)": "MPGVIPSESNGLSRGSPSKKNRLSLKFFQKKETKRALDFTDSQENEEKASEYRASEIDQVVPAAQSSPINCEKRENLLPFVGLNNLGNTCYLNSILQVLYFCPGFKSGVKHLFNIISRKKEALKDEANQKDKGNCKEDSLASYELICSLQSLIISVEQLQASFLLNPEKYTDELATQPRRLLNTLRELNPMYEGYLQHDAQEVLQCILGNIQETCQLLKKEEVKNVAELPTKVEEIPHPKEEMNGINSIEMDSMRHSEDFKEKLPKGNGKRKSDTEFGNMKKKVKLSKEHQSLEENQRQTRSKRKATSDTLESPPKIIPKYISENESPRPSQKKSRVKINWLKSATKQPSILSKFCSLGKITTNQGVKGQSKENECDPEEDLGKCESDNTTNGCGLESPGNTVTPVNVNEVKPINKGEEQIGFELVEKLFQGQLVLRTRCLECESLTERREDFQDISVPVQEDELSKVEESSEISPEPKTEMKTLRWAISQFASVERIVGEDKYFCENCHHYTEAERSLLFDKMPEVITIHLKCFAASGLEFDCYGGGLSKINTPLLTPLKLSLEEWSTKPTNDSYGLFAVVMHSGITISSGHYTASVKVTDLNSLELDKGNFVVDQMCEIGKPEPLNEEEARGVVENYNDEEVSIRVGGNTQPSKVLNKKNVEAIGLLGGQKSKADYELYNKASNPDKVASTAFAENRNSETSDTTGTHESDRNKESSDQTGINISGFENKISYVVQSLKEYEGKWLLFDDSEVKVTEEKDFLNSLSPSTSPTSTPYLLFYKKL", "assay": "Inhibitors of USP1/UAF1: Pilot qHTS (AID 504865); note: nearly all actives have a fitted effect of over 35% in size; note: potency is the fitted concentration of half-maximal effect", "how_it_was_run": "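In 50mM HEPES pH 7.8 containing 0.5mM EDTA, 1mM TCEP, 0.1 mg/ml BSA and 0.01% Tween-20, 1nM USP1/UAF1 is exposed to compound for 15 min, then Ub-Rho (150nM final) is added and fluorescence is read over time.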"}, "[2]": {"target": "Peptidyl-prolyl cis-trans isomerase NIMA-interacting 1 (Homo sapiens) (UniProt Q13526)", "sequence (Q13526 whole entry, looked up)": "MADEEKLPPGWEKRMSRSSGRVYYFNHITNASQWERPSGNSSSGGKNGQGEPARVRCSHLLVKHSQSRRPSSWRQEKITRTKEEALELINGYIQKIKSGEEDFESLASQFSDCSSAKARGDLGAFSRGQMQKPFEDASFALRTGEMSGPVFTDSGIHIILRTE", "assay": "qHTS Validation Assay to Find Inhibitors of Pin1 (AID 504536; active = well fitted inhibition curve with a large enough effect in the polarisation, with a control signal flat, not every such curve was filed as active; the % refers to the polarisation)", "how_it_was_run": "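Fluorescence polarization competition: compounds (titration) displace HiFluor-488-labeled Pin1-1b peptide from Pin1 (0.3 uM final) in pH 7.5 HEPES buffer with DTT, 10 min at room temperature; %Activity normalized to no-enzyme wells, curves fitted.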"}, "[3]": {"target": "Phosphoglycerate kinase, glycosomal (Trypanosoma brucei brucei) (UniProt P07378)", "sequence (P07378 whole entry, looked up)": "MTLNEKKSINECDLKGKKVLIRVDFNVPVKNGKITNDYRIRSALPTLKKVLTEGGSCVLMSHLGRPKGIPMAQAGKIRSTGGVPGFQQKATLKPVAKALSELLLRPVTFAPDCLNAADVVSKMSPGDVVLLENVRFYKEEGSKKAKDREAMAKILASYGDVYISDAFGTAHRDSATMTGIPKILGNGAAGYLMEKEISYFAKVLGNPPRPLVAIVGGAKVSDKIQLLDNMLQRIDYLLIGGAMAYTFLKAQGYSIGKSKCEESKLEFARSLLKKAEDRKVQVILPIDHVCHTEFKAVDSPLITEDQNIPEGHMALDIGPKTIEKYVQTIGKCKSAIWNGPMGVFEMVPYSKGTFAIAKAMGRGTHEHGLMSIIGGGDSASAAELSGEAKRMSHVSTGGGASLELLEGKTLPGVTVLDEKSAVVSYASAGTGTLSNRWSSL", "assay": "qHTS Validation Assay to Find Inhibitors of Phosphoglycerate Kinase (AID 504547)", "how_it_was_run": "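Substrate/PGK mix plus compound; reaction started with GAPDH (100nM final) to form 1,3-BPG; 60 min RT; Kinase-Glo Plus 10 min; luminescence. TEA 100mM pH 7.6, MgCl2 5mM, Tween-20 0.01%.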"}, "[4]": {"target": "phosphoglycerate mutase (Leishmania major) (UniProt Q4Q090)", "sequence (Q4Q090 1-553)": "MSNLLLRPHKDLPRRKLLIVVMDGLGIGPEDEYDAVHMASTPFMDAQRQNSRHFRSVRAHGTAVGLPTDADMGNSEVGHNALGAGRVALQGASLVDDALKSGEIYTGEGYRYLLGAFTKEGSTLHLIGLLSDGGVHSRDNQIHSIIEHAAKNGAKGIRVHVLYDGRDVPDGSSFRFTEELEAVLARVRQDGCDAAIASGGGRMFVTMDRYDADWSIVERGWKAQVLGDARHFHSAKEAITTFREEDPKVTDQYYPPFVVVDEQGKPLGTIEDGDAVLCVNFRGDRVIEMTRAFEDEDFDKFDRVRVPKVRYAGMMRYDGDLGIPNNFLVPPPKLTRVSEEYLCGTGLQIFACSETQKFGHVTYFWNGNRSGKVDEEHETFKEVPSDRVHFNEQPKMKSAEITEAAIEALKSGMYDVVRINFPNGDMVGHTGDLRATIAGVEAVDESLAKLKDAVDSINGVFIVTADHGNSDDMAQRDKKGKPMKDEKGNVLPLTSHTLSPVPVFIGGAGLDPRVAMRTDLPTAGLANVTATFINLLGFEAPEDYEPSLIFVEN", "assay": "qHTS Validation Assay to Find Inhibitors of Phosphoglycerate Mutase (AID 504548); note: series mostly up to about 58 µM", "how_it_was_run": "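Lm PGAM 1.25nM final; 100 mM TEA pH 7.6, 5 mM MgCl2, 0.01% Tween-20; 45 min RT; Kinase-GloPlus, 10 min; end-point luminescence. Enzyme-free wells as negative controls.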"}, "[5]": {"assay": "qHTS for Inhibitors of ATXN expression: Validation of Cytotoxic Assay (AID 588349); note: potency is the fitted concentration of half-maximal effect", "how_it_was_run": "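HEK293 cells were dosed with titrated compounds for 72 hr at 37 degrees C. Viability was read by CellTiter Glo luminescence, with intracellular ATP as the marker of cell survival.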"}, "[6]": {"assay": "qHTS for Inhibitors of ATXN expression: Validation (AID 588378); note: nearly all actives have a fitted effect of over 75% in size; note: potency is the fitted concentration of half-maximal effect", "how_it_was_run": "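Compounds were pinned onto attached HEK293 cells carrying an ATXN2-firefly luciferase construct and incubated 24 hrs at 37 degrees C. Each well then received a fluorescent viability reagent followed by luciferase substrate for end-point luminescence.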"}, "[7]": {"target": "DNA dC->dU-editing enzyme APOBEC-3G (Homo sapiens) (UniProt Q9HC16)", "sequence (Q9HC16 whole entry, looked up)": "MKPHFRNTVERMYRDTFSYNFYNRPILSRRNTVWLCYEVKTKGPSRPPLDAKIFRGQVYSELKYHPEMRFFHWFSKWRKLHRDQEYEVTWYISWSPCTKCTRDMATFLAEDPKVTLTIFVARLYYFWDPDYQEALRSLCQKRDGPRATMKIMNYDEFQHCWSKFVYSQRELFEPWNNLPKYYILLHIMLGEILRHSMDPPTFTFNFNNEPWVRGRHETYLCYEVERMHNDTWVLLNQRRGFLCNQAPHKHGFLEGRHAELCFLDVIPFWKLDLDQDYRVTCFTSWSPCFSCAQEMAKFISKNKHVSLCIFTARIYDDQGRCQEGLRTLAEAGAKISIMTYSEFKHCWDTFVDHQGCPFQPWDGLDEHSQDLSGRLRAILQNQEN", "assay": "qHTS for inhibitors of Vif-A3G interactions: Validation (AID 588379)", "how_it_was_run": "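HeLa cells stably expressing Vif and A3G-eYFP, 700 cells/well, incubated overnight at 37 deg C, then exposed to compound overnight at 37 deg C. Inhibition of Vif-mediated degradation read as increased yellow fluorescence (Ex 488/Em 500-530) by laser-scanning cytometry.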"}, "[8]": {"target": "Estrogen receptor (Homo sapiens) (UniProt P03372)", "sequence (P03372 whole entry, looked up)": "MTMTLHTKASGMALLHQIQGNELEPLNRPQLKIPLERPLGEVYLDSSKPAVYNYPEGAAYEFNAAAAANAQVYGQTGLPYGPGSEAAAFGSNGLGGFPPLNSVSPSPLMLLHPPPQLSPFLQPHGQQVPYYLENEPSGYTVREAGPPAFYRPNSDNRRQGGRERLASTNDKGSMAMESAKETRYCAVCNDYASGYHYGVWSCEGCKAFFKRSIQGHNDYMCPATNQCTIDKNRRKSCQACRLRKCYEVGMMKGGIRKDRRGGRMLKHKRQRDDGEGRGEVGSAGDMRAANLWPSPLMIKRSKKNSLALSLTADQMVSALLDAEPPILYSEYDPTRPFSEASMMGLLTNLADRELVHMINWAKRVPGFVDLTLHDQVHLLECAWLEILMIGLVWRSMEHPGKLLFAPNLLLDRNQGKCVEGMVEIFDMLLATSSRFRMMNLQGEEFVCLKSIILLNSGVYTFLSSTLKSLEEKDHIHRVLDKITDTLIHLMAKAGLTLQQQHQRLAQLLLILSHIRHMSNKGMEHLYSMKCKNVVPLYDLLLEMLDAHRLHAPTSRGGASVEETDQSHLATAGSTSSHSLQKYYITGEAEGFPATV", "assay": "qHTS assay for small molecule agonists of estrogen receptor alpha signaling (AID 588514; calls by dose curve; note: nearly all actives have a fitted effect of over 70% in size)", "how_it_was_run": "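ER-alpha-UAS-bla GripTite HEK 293 cells in medium with 2% charcoal/dextran-treated FBS were treated with compound titrations at 37 C for 18 hrs; beta-lactamase reporter read by CCF4 fluorescence after 2 hrs at RT.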"}}, "note": "Records with an inconclusive call do not appear. A call without a number means that no potency is given here. Calls of active or inactive are those of the source. Unless noted, calls come from the whole dose curve; as a rule, active = well fitted curve in the direction sought with a large enough effect; inconclusive = small, poorly fitted or top-dose-only effect, or another doubt; inactive = no such curve, though single readings can be large; an effect the other way counts as inactive or inconclusive."}
{"smiles": "CC(C)(C)C(=O)OCOP(=O)(COCCn1cnc2c(N)ncnc21)OCOC(=O)C(C)(C)C", "values": [{"measurement": "Potency", "setting": "[1]", "result": "inactive"}]}
{"smiles": "Cc1ccc(S(=O)(=O)N[C@@H](Cc2ccccc2)C(=O)CCl)cc1", "values": [{"measurement": "outcome", "setting": "[2]", "result": "inactive"}, {"measurement": "Potency", "setting": "[3]", "result": "inactive"}, {"measurement": "outcome", "setting": "[4]", "result": "inactive"}, {"measurement": "Potency", "setting": "[1]", "result": "44.7 µM (active)"}, {"measurement": "Potency", "setting": "[5]", "result": "14.1 µM (active)"}, {"measurement": "Potency", "setting": "[6]", "result": "22.4 µM (active)"}]}
{"smiles": "CCN(CC)CCn1c(=O)c(Cc2ccc(OC)cc2)nc2ccccc21", "values": [{"measurement": "outcome", "setting": "[2]", "result": "inactive"}, {"measurement": "Potency", "setting": "[3]", "result": "inactive"}, {"measurement": "outcome", "setting": "[4]", "result": "inactive"}, {"measurement": "Potency", "setting": "[1]", "result": "inactive"}, {"measurement": "Potency", "setting": "[5]", "result": "inactive"}, {"measurement": "Potency", "setting": "[6]", "result": "inactive"}]}
{"smiles": "CC(C)NCC(O)c1ccc(NS(C)(=O)=O)cc1", "note": "(stereo unspecified)", "values": [{"measurement": "outcome", "setting": "[2]", "result": "inactive"}, {"measurement": "Potency", "setting": "[3]", "result": "inactive"}, {"measurement": "outcome", "setting": "[4]", "result": "inactive"}, {"measurement": "Potency", "setting": "[1]", "result": "inactive"}, {"measurement": "Potency", "setting": "[5]", "result": "inactive"}, {"measurement": "Potency", "setting": "[6]", "result": "inactive"}]}
{"smiles": "CCCCCCNC(=O)n1cc(F)c(=O)[nH]c1=O", "values": [{"measurement": "Potency", "setting": "[1]", "result": "inactive"}]}
{"smiles": "CC(C)(Sc1cc(C(C)(C)C)c(O)c(C(C)(C)C)c1)Sc1cc(C(C)(C)C)c(O)c(C(C)(C)C)c1", "values": [{"measurement": "Potency", "setting": "[1]", "result": "inactive"}]}
{"smiles": "O=C(O)C1CCCN(CCC=C(c2ccccc2)c2ccccc2)C1", "note": "(stereo unspecified)", "values": [{"measurement": "outcome", "setting": "[2]", "result": "inactive"}, {"measurement": "Potency", "setting": "[3]", "result": "inactive"}, {"measurement": "outcome", "setting": "[4]", "result": "inactive"}, {"measurement": "Potency", "setting": "[1]", "result": "inactive"}, {"measurement": "Potency", "setting": "[5]", "result": "inactive"}, {"measurement": "Potency", "setting": "[6]", "result": "inactive"}, {"measurement": "outcome", "setting": "[7]", "result": "inactive"}]}
{"smiles": "CN1CCN(c2c(F)cc3c(=O)c(C(=O)O)cn4c3c2OCN4C)CC1", "values": [{"measurement": "Potency", "setting": "[1]", "result": "inactive"}]}
{"smiles": "COc1cc2nc(N3CCCN(C)CC3)nc(NC3CCN(Cc4ccccc4)CC3)c2cc1OC", "values": [{"measurement": "outcome", "setting": "[2]", "result": "inactive"}, {"measurement": "Potency", "setting": "[3]", "result": "inactive"}, {"measurement": "outcome", "setting": "[4]", "result": "inactive"}, {"measurement": "Potency", "setting": "[1]", "result": "inactive"}, {"measurement": "Potency", "setting": "[6]", "result": "7.94 µM (active)"}]}
{"smiles": "COC(=O)Nc1nc2ccc(C(=O)c3ccccc3)cc2[nH]1", "values": [{"measurement": "Potency", "setting": "[1]", "result": "inactive"}]}
{"smiles": "Oc1c(Cl)cc(Cl)c2cccnc12", "values": [{"measurement": "Potency", "setting": "[1]", "result": "inactive"}]}
{"smiles": "CCN(CC)CC#CCOC(=O)C(O)(c1ccccc1)C1CCCCC1", "note": "(stereo unspecified)", "values": [{"measurement": "outcome", "setting": "[2]", "result": "inactive"}, {"measurement": "Potency", "setting": "[3]", "result": "inactive"}, {"measurement": "outcome", "setting": "[4]", "result": "inactive"}, {"measurement": "Potency", "setting": "[1]", "result": "inactive"}, {"measurement": "Potency", "setting": "[6]", "result": "inactive"}]}
{"smiles": "CCCCOc1ccc(CC(=O)NO)cc1", "values": [{"measurement": "Potency", "setting": "[1]", "result": "inactive"}]}
{"smiles": "Nc1nc(N)nc(-c2cc(Cl)ccc2Cl)n1", "values": [{"measurement": "Potency", "setting": "[1]", "result": "inactive"}]}
{"smiles": "COc1cc2ncnc(Nc3cccc(Cl)c3)c2cc1OC", "values": [{"measurement": "outcome", "setting": "[2]", "result": "inactive"}, {"measurement": "Potency", "setting": "[3]", "result": "inactive"}, {"measurement": "outcome", "setting": "[4]", "result": "inactive"}, {"measurement": "Potency", "setting": "[1]", "result": "inactive"}, {"measurement": "Potency", "setting": "[5]", "result": "inactive"}, {"measurement": "Potency", "setting": "[6]", "result": "inactive"}, {"measurement": "outcome", "setting": "[7]", "result": "inactive"}]}
{"smiles": "CCCCS(=N)(=O)CCC(N)C(=O)O", "note": "(stereo unspecified)", "values": [{"measurement": "outcome", "setting": "[2]", "result": "inactive"}, {"measurement": "Potency", "setting": "[3]", "result": "inactive"}, {"measurement": "outcome", "setting": "[4]", "result": "inactive"}, {"measurement": "Potency", "setting": "[1]", "result": "inactive"}, {"measurement": "Potency", "setting": "[5]", "result": "inactive"}, {"measurement": "Potency", "setting": "[6]", "result": "inactive"}]}
{"smiles": "CCOCC(O)COc1ccc(NC(=O)CC[S+](C)C)cc1", "note": "(stereo unspecified)", "values": [{"measurement": "Potency", "setting": "[1]", "result": "inactive"}]}
{"smiles": "Nc1[nH]c(=O)ncc1F", "values": [{"measurement": "Potency", "setting": "[1]", "result": "inactive"}]}
{"smiles": "CC(=O)[C@H]1CC[C@H]2[C@@H]3CCC4=CC(=O)CC[C@]4(C)[C@H]3CC[C@]12C", "values": [{"measurement": "outcome", "setting": "[2]", "result": "inactive"}, {"measurement": "Potency", "setting": "[3]", "result": "inactive"}, {"measurement": "outcome", "setting": "[4]", "result": "inactive"}, {"measurement": "Potency", "setting": "[5]", "result": "inactive"}, {"measurement": "Potency", "setting": "[6]", "result": "inactive"}, {"measurement": "outcome", "setting": "[7]", "result": "inactive"}, {"measurement": "outcome", "setting": "[8]", "result": "inactive"}]}
{"smiles": "NC(=O)c1ccc2[nH]ccc2c1", "values": [{"measurement": "outcome", "setting": "[2]", "result": "inactive"}, {"measurement": "Potency", "setting": "[3]", "result": "inactive"}, {"measurement": "outcome", "setting": "[4]", "result": "inactive"}, {"measurement": "Potency", "setting": "[1]", "result": "inactive"}, {"measurement": "Potency", "setting": "[5]", "result": "inactive"}, {"measurement": "Potency", "setting": "[6]", "result": "inactive"}]}
{"smiles": "OCc1ccc(-c2nn(Cc3ccccc3)c3ccccc23)o1", "values": [{"measurement": "outcome", "setting": "[2]", "result": "inactive"}, {"measurement": "Potency", "setting": "[3]", "result": "inactive"}, {"measurement": "outcome", "setting": "[4]", "result": "inactive"}, {"measurement": "Potency", "setting": "[1]", "result": "inactive"}, {"measurement": "Potency", "setting": "[5]", "result": "inactive"}]}
